These results are taken from PubChem BioAssay.

A short description of test [1]: inhibitors of TNFa-induced NFkB p65 translocation, primary screen, imaging, HUVEC, MLSMR starter and 10KST1 sets (AID 438;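 active means inhibition above 20% together with a positive visual image hit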;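 further: compound added about 3h40 before a 20 min TNFalpha stimulation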;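 on inhibition: signal is the nuclear over cytoplasmic p65 intensity ratio per well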). Conditions: HUVEC TNFa-induced p65 nuclear translocation; cell count: measured here: nuclei count (cytotoxicity indicator), at 2.08 µM; inhibition: at 2 µM, stronger effect = higher value, 0% TNFa-plus-vehicle, 100% no-TNFa wells.
Test [2] can be described thus: inhibitors of mutant huntingtin aggregation, primary screen, imaging, exon1htt(103Q)mCFP cells, high-content imaging (AID 483;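 active means visual image review flags a hit and inhibition of aggregation exceeds 20%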;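 further: compound exposure lasted 3 days before fixation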;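 on nuclei count: percent of the per-plate median nuclei count of sample wells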). To be noted: exon1htt(103Q)mCFP cell line, aggregate imaging, at 2 µM; inhibition of aggregation: stronger effect = higher value; nuclei count: measured here: cell count, toxicity.
Test [3] is described as follows: inhibitors of E-selectin induction by TNFa, primary screen, imaging, HUVEC, immunofluorescence, MLSMR starter and 10KST1 sets (AID 487;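 active means visually confirmed hit in the image check and inhibition above 20%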;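 on inhibition: signal is fraction of cell area covered by stained E-selectin grains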;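 on nuclei count: 100% = median nuclei count of all wells on the same plate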). To be noted: HUVEC TNFalpha-induced E-selectin immunofluorescence imaging, at 2 µM; inhibition: stronger effect = higher value; nuclei count: measured here: cell number, toxicity.
Test [4] is described as follows: DUSP6 inhibitors restoring Erk phosphorylation by chemical complementation, primary imaging in DUSP6-transfected HeLa (AID 609).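 On inhibition: phospho-Erk level distribution per well compared with pooled transfected vehicle control wells.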 Conditions: HeLa MKP-3 transfected, phospho-Erk imaging KS statistic, at 10 µM, cells stimulated with TPA for 15 min.
The target in test [5] is Dual specificity protein phosphatase 6 (Homo sapiens) (UniProt Q16828). The test is described as above. To be noted: HeLa MKP-3 transfected, phospho-Erk imaging KS statistic; at 10 µM; stronger effect = higher value; cells stimulated with TPA for 15 min.
Dual specificity protein phosphatase 6 (Homo sapiens), sequence (Q16828 whole entry, looked up): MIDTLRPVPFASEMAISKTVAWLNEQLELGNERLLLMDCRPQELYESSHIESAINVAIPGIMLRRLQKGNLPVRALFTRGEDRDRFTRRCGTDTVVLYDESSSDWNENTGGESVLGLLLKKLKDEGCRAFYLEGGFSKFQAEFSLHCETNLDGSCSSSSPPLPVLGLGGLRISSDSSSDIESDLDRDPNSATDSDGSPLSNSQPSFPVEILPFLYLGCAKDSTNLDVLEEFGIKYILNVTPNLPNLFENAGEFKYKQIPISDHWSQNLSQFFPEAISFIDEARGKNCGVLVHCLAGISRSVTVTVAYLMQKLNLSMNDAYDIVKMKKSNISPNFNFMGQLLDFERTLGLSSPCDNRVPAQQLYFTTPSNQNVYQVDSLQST
In test [6] the target is Voltage-gated potassium channel subunit beta-2 (Rattus norvegicus) (UniProt P62483). Briefly: KvBeta enzyme negative modulators, primary screen, biochemical, NADPH fluorescence (AID 622;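 active means fluorescence slope higher than the sample average by over 3 SD, cut at about -0.22 in these data, passing the limit was not always enough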;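 further: slope of raw intensity against log time taken from 70 to 1610 s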). Conditions: recombinant KvBeta, 4-cyanobenzaldehyde reduction, at 10 µM, stronger effect = higher value.
Voltage-gated potassium channel subunit beta-2 (Rattus norvegicus), sequence (P62483 whole entry, looked up): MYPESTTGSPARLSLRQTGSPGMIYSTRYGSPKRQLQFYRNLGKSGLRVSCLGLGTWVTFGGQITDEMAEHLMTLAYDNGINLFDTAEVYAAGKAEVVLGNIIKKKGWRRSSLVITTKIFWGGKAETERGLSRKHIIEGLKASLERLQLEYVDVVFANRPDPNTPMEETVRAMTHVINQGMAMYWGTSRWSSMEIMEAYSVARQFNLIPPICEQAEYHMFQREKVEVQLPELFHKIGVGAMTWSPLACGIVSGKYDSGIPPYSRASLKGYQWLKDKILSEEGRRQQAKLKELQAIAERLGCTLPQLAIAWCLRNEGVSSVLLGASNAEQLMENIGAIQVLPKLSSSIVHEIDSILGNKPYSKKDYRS
Test [7] has the same target. Briefly: KvBeta positive modulators, primary screen, biochemical, NADPH fluorescence (AID 623;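 active means NADPH fluorescence slope more negative than the mean of all samples by about 3 SD, 99.7% confidence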;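 further: fluorescence intensity change per second fitted from 20 to 320 s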). To be noted: Recombinant KvBeta, NADPH fluorescence decrease slope, 10 min; at 10 µM; stronger effect = lower value.
Test [8] has as its target Alpha-2C adrenergic receptor (Homo sapiens) (UniProt P18825). Briefly: modulators of alpha2C/GIRK thallium flux, primary screen, cell-based, HEK293 alpha2C/GIRK1/2 (AID 624;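 active means fluorescence slope after compound addition differing from the mean of all screened samples at 99.7% confidence, in either direction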;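 further: slope of fluorescence ratio to pre-addition baseline per second over 15 to 24 s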). To be noted: thallium flux BTC fluorescence, at 10 µM, actives lie on both sides.
Test [9] can be described thus: inhibitors of Chlamydomonas gravitaxis, primary screen, whole organism, Chlamydomonas reinhardtii, WT vs cilia-less mutant, absorbance, 96-well (AID 463189;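 active means inhibition at or above 50% relative to wild type and mutant plate controls; inactive means inhibition below 50%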;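 further: 0% = wild type cc124 cells in DMSO and 100% = ciliumless bld1 mutant cells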). Conditions: OD600 absorbance, 2 days, at 10 µM, stronger effect = higher value.
Test [10] can be described thus: inhibitors of Sendai virus-induced IRF3 signaling, primary screen, TLR/RLR signaling modifier project, cell-based, Sendai virus stimulus, luciferase, 10K MLSCN set (AID 602276;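 active means inhibition at or above 50% at 10 µM; inactive means inhibition below 50%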;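 further: firefly luciferase from ISG56 promoter only with Renilla not read in this screen; 0% = Sendai virus plus DMSO and 100% = medium plus DMSO without virus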). To be noted: HEK293 RL24 IRF3 luciferase reporter, at 10 µM, stronger effect = higher value. For orientation: A reporter such as luciferase makes a cellular process visible.
Test [11] in a line: inhibitors of poly I:C-induced TLR3 signaling, primary screen, cell-based, poly I:C stimulus, luciferase, 10K MLSCN set (AID 602277;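 active means inhibition of the reporter signal at or above 50%; inactive means inhibition below 50%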). To be noted: HEK293-TLR3 RL24 IRF3 luciferase reporter, at 10 µM, stronger effect = higher value.
Test [12] concerns the target Muscarinic acetylcholine receptor M4 (Homo sapiens) (UniProt P08173). Nature of the test: compounds altering M4/GIRK thallium flux, either direction, primary screen, M4 allosteric agonist project, cell-based, HEK293 M4/GIRK, BTC-AM (AID 625;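 active means fluorescence slope after compound addition differing from the mean of all tested samples at 99.7% confidence, mostly higher but some lower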;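 further: thallium influx through GIRK channels coupled to M4 in HEK293 cells with BTC-AM dye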). Conditions: at 10 µM, actives lie on both sides.
Test [13] is described as follows: inhibitors of larval lipid processing in zebrafish, primary screen, whole organism, PED6 fluorescence, gall bladder and intestine (AID 686;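 active means a full or partial loss of lipid-probe fluorescence in the fish gall bladder, intestine or both, judged by eye; inactive means no fluorescence loss, or compound toxic to the fish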;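 further: larvae 5 to 7 days old with five fish per well; signal comes from phospholipase A2 cleavage of quenched PED6 carried via bile; overnight exposure to compound and PED6 before scoring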). To be noted: Zebrafish larvae PED6 lipid processing, fluorescence scoring; screened at 20 µM (by protocol).
Where [14] appears, read: measured here: cell density z-score.
[15] abbreviates: measured here: nuclear c-Myc green intensity z-score.
Where [16] appears, read: measured here: nuclear pErk red intensity z-score, stronger effect = higher value.

Activity calls are given as the source filed them.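 How the source made its calls, unless noted: active means compounds giving at least 50% inhibition in the cell-based MKP-3 phosphatase rescue imaging test; inactive means the rest.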

Alpha-2C adrenergic receptor (Homo sapiens), sequence (P18825 whole entry, looked up): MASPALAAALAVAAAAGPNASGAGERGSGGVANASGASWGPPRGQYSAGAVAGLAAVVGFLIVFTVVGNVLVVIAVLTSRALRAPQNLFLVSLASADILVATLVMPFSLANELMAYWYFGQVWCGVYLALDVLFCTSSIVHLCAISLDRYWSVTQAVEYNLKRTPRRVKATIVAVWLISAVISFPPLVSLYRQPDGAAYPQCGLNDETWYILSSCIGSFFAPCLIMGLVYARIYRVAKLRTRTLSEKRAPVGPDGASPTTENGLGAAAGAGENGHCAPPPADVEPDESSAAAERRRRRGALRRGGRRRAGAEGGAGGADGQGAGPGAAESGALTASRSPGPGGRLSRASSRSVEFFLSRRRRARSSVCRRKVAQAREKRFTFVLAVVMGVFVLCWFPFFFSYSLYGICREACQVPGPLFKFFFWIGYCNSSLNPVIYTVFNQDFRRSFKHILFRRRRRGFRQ
Muscarinic acetylcholine receptor M4 (Homo sapiens), sequence (P08173 whole entry, looked up): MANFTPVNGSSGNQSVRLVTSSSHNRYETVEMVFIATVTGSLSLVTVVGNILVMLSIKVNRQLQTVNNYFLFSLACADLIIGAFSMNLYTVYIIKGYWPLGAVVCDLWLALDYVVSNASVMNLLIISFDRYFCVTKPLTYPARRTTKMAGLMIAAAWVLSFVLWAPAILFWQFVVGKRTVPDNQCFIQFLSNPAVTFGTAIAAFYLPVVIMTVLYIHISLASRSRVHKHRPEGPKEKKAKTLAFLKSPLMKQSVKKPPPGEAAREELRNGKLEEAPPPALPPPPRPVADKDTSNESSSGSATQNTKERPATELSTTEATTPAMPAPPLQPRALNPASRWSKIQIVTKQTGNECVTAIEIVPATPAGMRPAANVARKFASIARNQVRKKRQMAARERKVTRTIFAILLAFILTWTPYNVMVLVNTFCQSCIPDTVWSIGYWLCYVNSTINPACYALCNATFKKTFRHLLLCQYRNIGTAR

In general, inhibition refers to the change of the read-out against control, counted positive when it falls. Regarding `Cc1cccc(COc2ccc(/C(O)=C3\C(=O)C(=O)N(CCN(C)C)C3c3ccncc3)cc2)c1` (stereo unspecified), in test [1], the cell count was 526. The inhibition in [1] was 3.2% (inactive); in test [3], -20.5% (inactive); in test [5], -1.75% (inactive); in test [9], -10.1% (inactive); in test [10], 9.07% (inactive); in [11], 4.16% (inactive). In addition, the inhibition of aggregation in test [2] is -20.7% (inactive). Also, the values for the nuclei count in [2] and in test [3] were 106% and 126%, respectively. Besides, the values for the z-score in test [4] (setting [14]), in test [4] (setting [15]) and in [4] (setting [16]) were -1.17, 0.707 and -0.252, respectively. The fluorescence slope in test [6] was -0.434 (inactive). The NADPH fluorescence slope in test [7] was -0.000161 (inactive). Moreover, the slope in test [8] is 0.00578 (inactive).
As for `c1ccc(-c2ccc(C(c3ccccc3)n3ccnc3)cc2)cc1` (stereo unspecified), the cell count in [1] was determined as 591. Also, the inhibition in test [1] is 2% (inactive); in test [3], -58.4% (inactive); in [5] it was 16.8% (inactive); in test [9] it was 13.3% (inactive); in test [10], 2.51% (inactive); in test [11], 18.2% (inactive). Moreover, the inhibition of aggregation in [2] is 10.9% (inactive). The nuclei count was found to be 91.4% in [2] and 106% in test [3]. The values for the z-score in [4] (setting [14]), in test [4] (setting [15]) and in test [4] (setting [16]) were -1.14, 0.79 and -0.101, respectively. Also, the values for the fluorescence slope in test [6] and in test [12] were -0.555 (inactive) and 0.00623 (inactive), respectively. In test [7], the NADPH fluorescence slope was -3.5e-05 (inactive). The slope in test [8] is 0.00412 (inactive). The outcome in [13] was inactive.
On to `Cc1cc(/C=N\O)c(C)n1-c1ccncc1`, for which, in test [1], the cell count was found to be 547. Also, the inhibition in [1] was -1.1% (inactive); in test [3] it was -50.3% (inactive); in test [5], 9.82% (inactive); in test [9], 19.4% (inactive); in [10], 20.1% (inactive); in [11] it was 25.1% (inactive). The inhibition of aggregation in test [2] is 7.2% (inactive). For the same compound, the results for the nuclei count in test [2] and in test [3] were 92.6% and 120%, respectively. Further, the figures for the z-score in test [4] (setting [14]), in test [4] (setting [15]) and in test [4] (setting [16]) were -0.413, 0.337 and 0.578, respectively. The fluorescence slope in test [6] is -0.47 (inactive); in test [12], 0.00493 (inactive). For the same compound, the NADPH fluorescence slope in [7] is -0.000127 (inactive). In addition, the slope in [8] was 0.00523 (inactive). The outcome in test [13] was inactive.
Consider `Cc1cn2c(-c3ccncc3)nnc2s1`, for which the cell count in test [1] was 443. For the same compound, the inhibition is -7.7% (inactive) in [1]; -73.4% (inactive) in test [3]; 22.3% (inactive) in test [5]; -0.946% (inactive) in [9]; 4.57% (inactive) in [10]; 19.6% (inactive) in test [11]. Besides, the inhibition of aggregation in [2] is 5.7% (inactive). For the same compound, the nuclei count in test [2] came to 88.7%; in test [3] it was 142%. Further, the results for the z-score in [4] (setting [14]), in test [4] (setting [15]) and in [4] (setting [16]) were 1.88, 0.607 and -1.91, respectively. The results for the fluorescence slope in test [6] and in test [12] were -0.491 (inactive) and 0.00508 (inactive), respectively. For the same compound, the NADPH fluorescence slope in test [7] was -0.000121 (inactive). The slope in test [8] was 0.0059 (inactive). Besides, in [13], the outcome was inactive.
Consider `C[C@@H]1CCC[C@H](C)N1NC(=O)c1ccc(Cl)c(S(N)(=O)=O)c1`, for which the cell count in [1] was 625. Moreover, the inhibition in [1] was 7.2% (inactive); in test [3], -55.3% (inactive); in test [5] it was 21.2% (inactive); in test [9] it was 24.4% (inactive); in test [10] it was 3.39% (inactive); in test [11], 20% (inactive). Besides, in test [2], the inhibition of aggregation is 0.7% (inactive). Moreover, the nuclei count in test [2] worked out at 108%; in test [3], 111%. In addition, the figures for the z-score in test [4] (setting [14]), in test [4] (setting [15]) and in test [4] (setting [16]) were -0.0459, -0.463 and -0.78, respectively. Also, in test [6], the fluorescence slope is -0.465 (inactive). The NADPH fluorescence slope in test [7] is -5.1e-05 (inactive). Further, the slope in [8] was 0.00499 (inactive).
